These results are taken from the supplement of paper PMC8285479.

Counter-ions that a name gives are not always drawn. ± gives the standard deviation of the averaged measurements. In all, about 1,900 compounds were measured (“normalised cell viability (NPI; 0 = phenylarsine oxide control, 1 = DMSO control)”: median about 1, lowest 2% from about 0.039 on). This is one part of a sample in which the lowest values are shown more often than they occur.

The subject of this assay is NCI-H1944. Kind of assay: normalised cell viability (NPI; 0 = phenylarsine oxide control, 1 = DMSO control) (fraction of DMSO control); NCI-H1944 is a non-small cell lung cancer line; higher = more viable cells (less compound toxicity). The conditions noted are these: 6 days.
Where [1] appears, read: glucocorticoid arm: hydrocortisone 2.75 uM co-treatment, compound 1 µM.
The mark [2] stands for this setting: glucocorticoid arm: hydrocortisone 2.75 uM co-treatment, compound 5 µM.
Setting [3] is: glucocorticoid arm: hydrocortisone 2.75 uM pre-treated 2 days and continued, compound 1 µM.
The mark [4] stands for this setting: glucocorticoid arm: hydrocortisone 2.75 uM pre-treated 2 days and continued, compound 5 µM.
[5] abbreviates: glucocorticoid arm: vehicle, compound 1 µM.
Setting [6] is: glucocorticoid arm: vehicle, compound 5 µM.
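Further: CTB read-out in 384-well plates, triplicate wells, NPI normalised per plate against 1 µM phenylarsine oxide (0) and 0.1% DMSO (1) controls.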

For the compound `C=CCN1CCc2c(cc(O)c(O)c2Br)[C@@H](c2ccccc2)C1` [R(+)-6-Bromo-APB hydrobromide], the normalised cell viability was 0.986 ± 0.017 under setting [1]; 1.01 under setting [2]; 0.989 ± 0.0095 under setting [3]; 1 ± 0.011 under setting [4]; 0.976 ± 0.011 under setting [5]; 0.9827 ± 0.0035 under setting [6].
For the compound `Cc1cc(C)c(/C=C2\C(=O)Nc3ccccc32)[nH]1` [Semaxanib (SU5416)], the normalised cell viability came to 1.09 ± 0.011 under setting [1]; 1.15 ± 0.046 under setting [2]; 1.09 ± 0.011 under setting [3]; 1.11 ± 0.017 under setting [4]; 1.023 ± 0.0058 under setting [5]; 1.027 ± 0.0058 under setting [6].
`COc1c/c(=C2\C=c3ccccc3=N2)[nH]/c1=C\c1[nH]c(C)cc1C` [Obatoclax mesylate (GX15-070)]: the normalised cell viability under setting [1] came to 0.972 ± 0.014; the normalised cell viability under setting [2] was determined as 0.42 ± 0.019; the normalised cell viability under setting [3] was found to be 1 ± 0.0087; the normalised cell viability under setting [4] is 1.03 ± 0.015; the normalised cell viability under setting [5] is 0.564 ± 0.07; the normalised cell viability under setting [6] came to 0.0292 ± 0.0041.
As for `Cc1cc(C)c(/C=C2\C(=O)Nc3ccccc32)[nH]1`, the normalised cell viability was 1.06 ± 0.01 under setting [1]; 1.09 ± 0.015 under setting [2]; 1.07 ± 0.044 under setting [3]; 1.12 ± 0.017 under setting [4]; 1.03 under setting [5]; 1.03 ± 0.011 under setting [6].
On to `O=C(O)CCC(NC(=O)c1ccccc1C(=O)O)C(=O)O` [Phthalamoyl-L-glutamic acid trisodium], for which the normalised cell viability stood at 0.9933 ± 0.0031 under setting [1]; 1.06 ± 0.021 under setting [2]; 0.869 ± 0.23 under setting [3]; 1.03 ± 0.025 under setting [4]; 0.997 ± 0.0052 under setting [5]; 1.006 ± 0.0063 under setting [6].
For `CC(NC(=O)Cc1cc(F)cc(F)c1)C(=O)NC1C(=O)N(C)c2ccccc2-c2ccccc21` (stereo not given), the normalised cell viability under setting [1] stood at 0.977 ± 0.0072; the normalised cell viability under setting [2] was found to be 0.998 ± 0.0035; the normalised cell viability under setting [3] is 0.983 ± 0.015; the normalised cell viability under setting [4] came out at 0.999 ± 0.019; the normalised cell viability under setting [5] is 0.9847 ± 0.0057; the normalised cell viability under setting [6] was 0.9813 ± 0.007.
Turning to `COc1cc(=O)n(C)c2c(OCC(O)C(C)(C)O)cccc12` (stereo not given) [Foliosidine], the normalised cell viability is 1.005 ± 0.0081 under setting [1]; 0.99 ± 0.01 under setting [2]; 0.9877 ± 0.0067 under setting [3]; 0.981 ± 0.012 under setting [4]; 0.998 ± 0.011 under setting [5]; 0.9963 ± 0.0021 under setting [6].
For `O=C(CCCCCCC(=O)Nc1ccccc1)NO` [Vorinostat; SAHA], the normalised cell viability runs as follows: under setting [1], 0.928 ± 0.018; under setting [2], 1.04 ± 0.04; under setting [3], 0.95 ± 0.0036; under setting [4], 1.02; under setting [5], 0.995 ± 0.015; under setting [6], 0.9983 ± 0.0029.
Take `O=C(CCCCCCC(=O)Nc1ccccc1)NO` [Vorinostat (SAHA, MK0683)]: the normalised cell viability was 0.94 ± 0.017 under setting [1]; 0.585 ± 0.025 under setting [2]; 0.959 ± 0.0017 under setting [3]; 0.955 ± 0.048 under setting [4]; 1.003 ± 0.0058 under setting [5]; 0.0617 ± 0.0036 under setting [6].
Regarding `CC(C)(C)OC(=O)Nc1ccc(-c2cc(C(=O)NCCCCCCC(=O)NO)no2)cc1`, the normalised cell viability was found to be 0.9572 ± 0.0081 under setting [1]; 0.244 ± 0.23 under setting [2]; 0.991 ± 0.025 under setting [3]; 0.677 ± 0.31 under setting [4]; 0.806 ± 0.15 under setting [5]; 0.0189 ± 0.02 under setting [6].
As to `O=C(CCCCCCC(=O)Nc1ccccc1)NO`, the normalised cell viability reads like this: under setting [1], 0.959 ± 0.016; under setting [2], 0.569 ± 0.04; under setting [3], 0.978 ± 0.013; under setting [4], 0.912 ± 0.015; under setting [5], 0.969 ± 0.011; under setting [6], 0.075 ± 0.0018.
As for `N=C(N)NCCC[C@H](N)C(=O)O` [L-Arginine], the normalised cell viability was determined as 1 ± 0.018 under setting [1]; 0.997 ± 0.0027 under setting [2]; 0.994 ± 0.0066 under setting [3]; 1 ± 0.011 under setting [4]; 0.986 ± 0.0085 under setting [5]; 1.001 ± 0.0081 under setting [6].
In the case of `CC1(C)CNc2cc(NC(=O)c3cccnc3NCc3ccncc3)ccc21` [Motesanib Diphosphate], the normalised cell viability is 1.02 ± 0.011 under setting [1]; 1 ± 0.031 under setting [2]; 1 ± 0.012 under setting [3]; 0.992 ± 0.026 under setting [4]; 1.001 ± 0.0076 under setting [5]; 1.002 ± 0.0076 under setting [6].
On to `O=C1NC(=O)C(=Cc2ccc(-c3ccc(F)cc3)o2)S1` (stereo in doubt), for which the normalised cell viability is 1 ± 0.018 under setting [1]; 1 ± 0.014 under setting [2]; 0.996 ± 0.013 under setting [3]; 1.01 under setting [4]; 0.991 ± 0.0027 under setting [5]; 0.9913 ± 0.0083 under setting [6].
For the compound `O=c1[nH]c(=O)n([C@H]2C[C@H](O)[C@@H](CO)O2)cc1/C=C/Br` [(E)-5-(2-Bromovinyl)-2'-deoxyuridine], the normalised cell viability under setting [1] was found to be 1.013 ± 0.0058; the normalised cell viability under setting [2] turned out to be 1.01 ± 0.01; the normalised cell viability under setting [3] was 1.003 ± 0.0061; the normalised cell viability under setting [4] came out at 1.015 ± 0.0071; the normalised cell viability under setting [5] came to 0.9783 ± 0.0055; the normalised cell viability under setting [6] was 0.9897 ± 0.0049.
For the compound `C[C@H](NC(=O)/C(C#N)=C/c1cccc(Br)n1)c1ccccc1`, the normalised cell viability under setting [1] came out at 1.01 ± 0.012; the normalised cell viability under setting [2] stood at 1.06 ± 0.032; the normalised cell viability under setting [3] stood at 1.02 ± 0.017; the normalised cell viability under setting [4] stood at 1.048 ± 0.0075; the normalised cell viability under setting [5] was 0.9985 ± 0.0098; the normalised cell viability under setting [6] came out at 0.0147 ± 0.011.
For the compound `CCC[C@H](NC(=O)/C(C#N)=C/c1cccc(Br)n1)c1ccccc1`, the normalised cell viability is, setting by setting: under setting [1], 1.017 ± 0.0058; under setting [2], 0.726 ± 0.1; under setting [3], 1.02 ± 0.01; under setting [4], 1.09 ± 0.025; under setting [5], 0.996 ± 0.0046; under setting [6], 0.339 ± 0.026.
With `C[C@@H](NC(=O)/C(C#N)=C/c1ccc(O)c(O)c1)c1ccccc1` [Tyrphostin AG 527], the normalised cell viability under setting [1] came to 1.013 ± 0.0058; the normalised cell viability under setting [2] came out at 0.9963 ± 0.0038; the normalised cell viability under setting [3] was determined as 0.879 ± 0.22; the normalised cell viability under setting [4] was determined as 0.999 ± 0.011; the normalised cell viability under setting [5] was determined as 1.003 ± 0.0058; the normalised cell viability under setting [6] came out at 1.003 ± 0.0061.
`CN/C(=N\c1ccc(C2=NNC(=O)CC2C)cc1)NC#N` (stereo not given): the normalised cell viability is, setting by setting: under setting [1], 0.9943 ± 0.0046; under setting [2], 0.992 ± 0.018; under setting [3], 0.875 ± 0.22; under setting [4], 0.9957 ± 0.0051; under setting [5], 0.995 ± 0.005; under setting [6], 0.997 ± 0.0052.
With `CCN1C(=CC(C)=O)Sc2ccc(OC)cc21`, the normalised cell viability was found to be 0.982 ± 0.01 under setting [1]; 0.823 ± 0.013 under setting [2]; 0.994 ± 0.017 under setting [3]; 0.839 ± 0.021 under setting [4]; 1.01 ± 0.01 under setting [5]; 0.983 ± 0.017 under setting [6].
Consider `Cc1cc(N2CCOCC2)cc2[nH]c(-c3c(NCC(O)c4cccc(Cl)c4)cc[nH]c3=O)nc12` (stereo not given), for which the normalised cell viability was 0.277 ± 0.0085 under setting [1]; 0.205 ± 0.011 under setting [2]; 0.3733 ± 0.0021 under setting [3]; 0.267 ± 0.0095 under setting [4]; 0.753 ± 0.051 under setting [5]; 0.263 ± 0.036 under setting [6].
On to `CCCCCCCCCCCCCCCC(=O)NCC(COP(=O)([O-])OCC[N+](C)(C)C)OCC` (racemic) [rac-2-Ethoxy-3-hexadecanamido-1-propylphosphocholine], for which the normalised cell viability is 1.01 ± 0.01 under setting [1]; 1.09 ± 0.023 under setting [2]; 1.007 ± 0.0058 under setting [3]; 1.113 ± 0.0058 under setting [4]; 1.013 ± 0.0058 under setting [5]; 1.02 ± 0.011 under setting [6].
On to `CN1CCC[C@@H]1Cc1c[nH]c2ccc(CCS(=O)(=O)c3ccccc3)cc12` [Eletriptan HBr], for which the normalised cell viability by setting is: under setting [1], 1.013 ± 0.0058; under setting [2], 1.03 ± 0.015; under setting [3], 1.01 ± 0.01; under setting [4], 1.02 ± 0.021; under setting [5], 1.002 ± 0.0067; under setting [6], 1.002 ± 0.0072.
On to `COc1ccccc1N1CCN(CCCCNC(=O)c2ccc3ccccc3c2)CC1`, for which the normalised cell viability runs as follows: under setting [1], 0.9887 ± 0.0098; under setting [2], 0.984 ± 0.026; under setting [3], 0.998 ± 0.014; under setting [4], 0.988 ± 0.032; under setting [5], 0.9913 ± 0.0029; under setting [6], 0.961 ± 0.033.
With `COc1ccc(NC(=O)c2ccc(-c3ccc(-c4noc(C)n4)cc3C)cc2)cc1N1CCN(C)CC1`, the normalised cell viability is, setting by setting: under setting [1], 1.006 ± 0.0063; under setting [2], 0.000294 ± 0.00029; under setting [3], 1.02 ± 0.01; under setting [4], 0.00887 ± 0.01; under setting [5], 0.9987 ± 0.0023; under setting [6], 0.000181 ± 0.0015.
